A selection: hits, their analogues and other compounds. The true share with any hit is near 12%.
Sfp PPTase inh: blocks B. subtilis Sfp PPTase activity; Q9F4F7; Biochemical Sfp PPTase activity, qHTS; Potency, µM, usual class: inhibitors; 310,000 tested, 3.5% active;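 also: the enzyme is Sfp with the accession as filed and its product quenches rhodamine fluorescence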
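Sfp 15 nM + cpd, 15 min RT; start w/ rhodamine-CoA 5 uM, BHQ-2-YbbR 12.5 uM (final); 50 mM Hepes pH 7.6, 10 mM MgCl2, 0.01% NP-40, 0.01% BSA; read 525/598 nm at 0 and 30 min.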
HP1b binding inh: inhibitors of HP1-beta chromodomain binding to methylated histone tails; Potency, µM (series often up to 114 µM), most hits filed as inhibitors; AID 540317; P83916; AlphaScreen HP1-beta / biotin-H3K9me3 peptide binding; 390,000 tested, 0.56% active; also: nearly all actives have a fitted effect of over 70% in size
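AlphaScreen: HP1-beta (50 nM) preformed 30 min with biotin-H3(1-18)K9me3 peptide (50 nM) in PBS pH 7.4, 0.01% Tween-20. Compound added for 30 min at RT, then streptavidin donor/nickel chelate acceptor beads (10 ug/mL) for 30 min.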
JMJD2A Tudor inh: blocks the human JMJD2A Tudor domain; O75164; AlphaScreen JMJD2A-Tudor / H3K4me3 peptide binding; Potency, µM (top dose mostly 114 µM), actives largely listed as inhibitors; 390,000 tested, 4.4% active; also: nearly all actives have a fitted effect of over 50% in size
Target sequence (O75164 whole entry, looked up, the tested form may be a part): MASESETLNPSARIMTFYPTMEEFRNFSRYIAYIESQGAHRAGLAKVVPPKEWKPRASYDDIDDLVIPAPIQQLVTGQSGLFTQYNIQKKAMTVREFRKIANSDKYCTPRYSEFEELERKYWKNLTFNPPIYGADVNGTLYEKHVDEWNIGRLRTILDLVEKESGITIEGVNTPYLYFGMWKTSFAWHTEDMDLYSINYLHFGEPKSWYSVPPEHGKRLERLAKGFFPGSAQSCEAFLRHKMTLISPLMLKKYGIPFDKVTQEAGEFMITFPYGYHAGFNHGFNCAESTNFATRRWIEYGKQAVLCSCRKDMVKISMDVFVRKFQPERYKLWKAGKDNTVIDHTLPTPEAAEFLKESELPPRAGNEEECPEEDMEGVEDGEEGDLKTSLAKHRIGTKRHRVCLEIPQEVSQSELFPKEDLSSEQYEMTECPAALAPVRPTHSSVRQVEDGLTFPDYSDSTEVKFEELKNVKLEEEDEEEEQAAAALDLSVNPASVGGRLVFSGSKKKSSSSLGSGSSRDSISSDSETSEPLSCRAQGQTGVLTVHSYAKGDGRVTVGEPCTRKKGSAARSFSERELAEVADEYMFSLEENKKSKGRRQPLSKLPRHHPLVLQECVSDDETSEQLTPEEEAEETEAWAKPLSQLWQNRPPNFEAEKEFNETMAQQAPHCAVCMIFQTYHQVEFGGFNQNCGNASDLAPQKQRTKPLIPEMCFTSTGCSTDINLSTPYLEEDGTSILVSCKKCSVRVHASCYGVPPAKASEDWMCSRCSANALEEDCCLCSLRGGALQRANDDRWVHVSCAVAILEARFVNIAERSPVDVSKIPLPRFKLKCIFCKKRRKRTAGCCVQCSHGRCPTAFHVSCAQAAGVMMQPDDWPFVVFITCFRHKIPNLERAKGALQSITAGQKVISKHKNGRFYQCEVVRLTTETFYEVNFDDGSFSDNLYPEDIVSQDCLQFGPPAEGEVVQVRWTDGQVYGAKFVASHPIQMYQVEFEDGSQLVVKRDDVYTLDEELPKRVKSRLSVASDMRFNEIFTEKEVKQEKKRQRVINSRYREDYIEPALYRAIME
L3MBTL1 inh: L3MBTL1 (human) inhibition; Q9Y468; AlphaScreen L3MBTL1–H3K9me1 peptide binding; Potency, µM (titrated, usually from 57.1 µM), actives largely listed as inhibitors; 230,000 tested, 0.66% active; AID 485360; also: nearly all actives have a fitted effect of over 60% in size
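AlphaScreen assay: L3MBTL1 (50 nM final) was preincubated 30 min at room temperature with biotinylated H3(1-15)K9me1 peptide (75 nM final), then 30 min with library compounds; streptavidin donor and nickel chelate acceptor beads (10 ug/mL final) added, 30 min dark.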
G9a inh: G9a (human) methyltransferase inhibition. AID 504332. Potency, µM (titrated, usually from 102 µM), actives largely listed as inhibitors. Q96KQ7. 350,000 tested, 8.8% active. G9a H3K9 monomethylation, AlphaScreen, 2 h; also: nearly all actives have a fitted effect of over 75% in size
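AlphaScreen read-out: biotin-H3K9 peptide (500 nM) methylation by 20 nM enzyme with 20 uM SAM, 2 h at room temperature after 15 min compound preincubation; anti-monomethyl H3K9 antibody plus donor/acceptor beads, 10 min dark.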
BAZ2B block: BAZ2B (human) inhibition; Q9UIF8; AlphaScreen BAZ2B-H3K14Ac peptide displacement; Potency, µM (highest dose often 114 µM), usual class: inhibitors; 360,000 tested, 4.4% active; AID 504333; also: nearly all actives have a fitted effect of over 60% in size
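AlphaScreen displacement of biotin-H3(5-23)K14Ac peptide (50 nM final) from BAZ2B (50 nM final) in PBS pH 7.4, 0.01% Tween-20; complex preformed 30 min RT, then compounds (top 110 uM) 30 min RT, beads 20 min dark.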
Numbers stand for hits; . = inactive; ? = inconclusive; / = no result given; [ ] = dose if it differs, or a comment. Calls follow the shape of the dose curve; as a rule, active = well fitted curve in the direction sought with a large enough effect; inconclusive = small, poorly fitted or top-dose-only effect, or another doubt; inactive = no such curve, though single readings can be large; an effect the other way counts as inactive or inconclusive.

SMILES	Sfp PPTase inh	HP1b binding inh	JMJD2A Tudor inh	L3MBTL1 inh	G9a inh	BAZ2B block
Cn1cc(SCC(=O)N2CCOCC2)c2ccccc21	.	.	.	.	.	.
Cc1ccc(-c2nc3ccccc3n2C)o1	35µM	.	.	/	13µM	.
c1cncc(-c2nc(NCCN3CCOCC3)c3ccccc3n2)c1	.	/	/	/	/	/
Cc1cc(OC(=O)c2ccc(F)cc2)c([N+](=O)[O-])c(=O)[nH]1	.	.	.	/	?	.
CCN(C(=O)CSc1n[nH]c(-c2ccc(OC)cc2)n1)c1c(N)n(Cc2ccccc2)c(=O)[nH]c1=O	/	.	.	/	/	/
CCOC(=O)c1c(-c2ccccc2)oc2ccc(O)c(CN3CCCC3)c12	.	.	.	.	45µM	.
C=CCSc1nc2sc3c(c2c(=O)n1CC=C)CCc1ccccc1-3	44.7µM	.	.	.	.	.
Cc1ccc2c(Sc3ccc(Cl)cc3)c(C(=O)N3CCCCC3)[nH]c2c1	/	.	.	/	.	.
CCc1nc(NCc2ccccn2)c2oc3ccccc3c2n1	.	.	.	.	25µM	?
Cc1nc(N/N=C/c2ccccn2)sc1C	.	.	.	.	?	?
Cc1ccccc1Nc1c(-c2ccc(N3CCOCC3)cc2)nc2cccc(C)n12	/	?	22.4µM	/	14.1µM	?
COc1ccc(S(=O)(=O)NNC(=O)c2cccs2)cc1	.	.	.	.	45µM	.
COc1cc(C(=O)NC(=S)N(CCc2ccccc2)CCc2ccccc2)cc(OC)c1OC	.	.	.	?	.	8.9µM
COc1ccccc1N1CCN(/N=C/c2cccc(OC)c2OC)CC1	.	?	?	.	50µM	35µM
CCCCCc1cc(=O)oc2c(C(CCN3CCCCC3)c3ccc4c(c3)OCO4)c(OC)cc(OC)c12 (stereo not given)	56.2µM	.	44.7µM	/	.[12.7 µM]	?
COc1ncc2nc(-c3cc(F)cc(F)c3)c(=O)n(-c3ccccc3)c2n1	.	/	/	/	.[0.501 µM]	/
Cc1ncoc1C(=O)N1CCc2c([nH]c3ccccc23)C1c1ccccc1F (stereo not given)	.	.	?	.	39.8µM	50.1µM
O=S(=O)(NC1C2CC3CC(C2)CC1C3)c1ccccc1 (stereo not given)	/	.	.	.	.[2.33 µM]	.
C=CCc1ccc(OCCCOc2ccc(C)cc2OC)c(OC)c1	.	.	.[11.4 µM]	/	.	.
CN1c2ccccc2Oc2nnc(Cl)cc21	.	.	.	.	.	.
O=C(CSc1nnc(-c2cc3ccccc3cc2O)n1Cc1ccco1)c1ccc(F)cc1	.	?	?	.	?	.
Cc1ccccc1C(=O)Nc1cc2c(cc1N1CCCCC1)n(C)c(=O)n2C	/	.	?	/	15.8µM	25.1µM
COC(=O)c1cc(=O)n(CCc2ccc(OC)c(OC)c2)c(=Nc2ccc(F)c(Cl)c2)s1	?	.	?	/	25µM	?
Cc1cccc(C(=O)NCCc2n[nH]c(=S)n2C)c1	?	.	?	.	11µM	.
Cc1ccc(NC(=O)COC(=O)/C=C/c2ccc(Br)o2)cc1S(=O)(=O)N(C)C	?	.	.	.	?	?
SMILES	Sfp PPTase inh	HP1b binding inh	JMJD2A Tudor inh	L3MBTL1 inh	G9a inh	BAZ2B block
Cc1c(C#N)c(NC(=O)CCl)n(Cc2cccs2)c1C	.	.	.	.	50µM	.
O=c1cc(CSc2ccccc2)[nH]c2ccccc12	.	.	.	/	.	.
COc1ccc(CC(=O)NC2CC(=O)N(c3ccc4c(c3)OCCO4)C2)cc1 (stereo not given)	/	.	.	/	.	.
CC(C)(C)C1CCC(=NNC(=O)C(=O)NCc2cccnc2)CC1 (stereo not given)	.	.	.	.	?	?
OCCn1nc2c3ccccc3nc-2n(-c2ccccc2)c1=S	50µM	.	.	.	25µM	.
COc1ccc(CCNC(=O)c2cccnc2)cc1	.	.	.	/	.	.
CCCCc1ccc(/C=C2\C(=O)c3ccccc3C(O)=C2C(=O)OCC)cc1	3.2µM	/	/	.	6.3µM	22µM
Nc1c(C(=O)CCC(=O)O)oc2ccc(Cl)cc12	.	.	.	/	56.2µM	.
Cc1cccc(OCC(=O)Nc2ccc3c(c2)nc(CCN2CCCCC2)n3C)c1	.	.	.	/	.	.
Cc1ccc(/C(O)=C/c2nc3cc(C)ccc3oc2=O)cc1	.	.	.	.	/	.
Cc1ccc(C)c(NC(=O)CSc2sc3c(O)cc(=O)[nH]c3c2C#N)c1	?	.	.	/	.	50µM
COc1ccc2cc(C(=O)/C=C/c3cc(OC)c(O)c(OC)c3)ccc2c1	.	?	?	/	50.1µM	?
CCN1CCc2c(C#N)c(N3CCOCC3)nc(NCc3ccccc3)c2C1	.	.	.	/	?	?
O=C(c1ccc(O)cc1)c1ccc(Cl)cc1	.	.	.	.	.	.
O=C(CN1CCN(c2ccccn2)CC1)N(c1ccccc1)c1ccc2ccccc2c1	.	.	.[11.4 µM]	?	50.1µM	?
Cn1c(CCNC(=O)c2cccs2)n[nH]c1=S	.	.	18µM	.	22µM	.
CCCC1(c2ccsc2)NC(=O)NC1=O (stereo not given)	/	.	.	/	/	/
Cc1noc(C)c1S(=O)(=O)NCc1ccc(CN(C)C)cc1	/	.	.	.	.	.
COc1ccccc1C1CCN(c2ccc(CO)cc2[N+](=O)[O-])CC1	.	?	56.2µM	.	35.5µM	?
c1ccc(-c2nc(SCc3nc4ccccc4[nH]3)c3oc4ccccc4c3n2)cc1	/	.	.	.	/	/
CCOc1ccccc1NC(=O)N1CCN(Cc2nc3ccc(C)cc3o2)CC1	/	.	.	/	.[12.7 µM]	.
CCOC(=O)C1CCN(S(=O)(=O)c2ccc3[nH]c4c(c3c2)CCCC4)CC1	.	?	22.4µM	/	?	?
O=C(O)c1cc(-c2ccc(/C=N/Nc3ccc([N+](=O)[O-])cn3)o2)ccc1Cl	44.7µM	?	39.8µM	/	79.4µM	/
COCCCNC(=O)N1[C@H](c2cccs2)[C@@H](C)C(=O)[C@@H](C)[C@@H]1c1cccs1	/	.	.	/	.	.
Cc1cc2c(s1)c1cnn(Cc3ccc(F)c(F)c3)c(=O)c1n2C	/	/	.	/	/	/
SMILES	Sfp PPTase inh	HP1b binding inh	JMJD2A Tudor inh	L3MBTL1 inh	G9a inh	BAZ2B block
COc1cc(NS(=O)(=O)c2ccc(C)cc2)c2ncccc2c1	.	.	.	.	.	.
N#Cc1c(-c2ccccc2)cc(-c2ccccc2)nc1SCC(O)CS(=O)(=O)Cc1ccccc1 (stereo not given)	/	.	.	/	4.5µM	.
CCOC(=O)N1CCc2c(sc(NCc3ccc(OCC)cc3)c2C(=O)Nc2ccc(OC)cc2OC)C1	/	.	?	/	7.9µM	.
Cc1cc(S(=O)(=O)N2CCOCC2)ccc1F	.	?	79µM	.	.	.
CC(=O)c1c(C)[nH]c(C(=O)OCC(=O)NCCC2=CCCCC2)c1C	/	.	.	.	.	.
CCn1cnc2cc(NCc3nc4ccccc4n3Cc3ccccc3)ccc21	.	.	44.7µM	?	?	39.8µM
O=C1NC(=S)SC1=Cc1ccc2c(c1)OCO2	/	.	?	/	/	/
